In PubChem BioAssay (EPA / NIEHS) one finds outcome and AC50 data, which are given here for three compounds.

Test [1] is described as follows: ATG_CMV_CIS: Attagene CIS-FACTORIAL HepG2 Assay for human CMV (Internal Marker) (AID 2282928).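 Also: endpoint acts as a background internal control marker rather than a target.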 Particulars: HepG2 CMV promoter reporter, transcription factor profiling; actives raise or lower the signal. A digest of the protocol: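 Endogenous transcription factor activity read in HepG2 via transfected cis-promoter reporter units. After 24 h dosing, reporter mRNA measured by RT-PCR/capillary electrophoresis; gain or loss of signal fit relative to DMSO.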

The nature of test [2]: ATG_DR4_LXR_CIS: Attagene CIS-FACTORIAL HepG2 Assay for human Liver X Receptor (LXR), DR4 submotif (AID 2282929). Particulars: HepG2 Attagene DR4 cis-reporter, mRNA transcription; actives raise or lower the signal. The method, boiled down: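 Total RNA from 24 h-treated, MRTU-transfected HepG2 cells underwent reverse transcription, PCR, fluorescent primer extension and restriction digestion before capillary electrophoresis. Both increases and decreases in reporter signal were fitted against DMSO.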

The nature of test [3]: ATG_AP_2_CIS: Attagene CIS-FACTORIAL HepG2 Assay for human Activator Protein 2 (AP-2) (AID 2282932). Particulars: HepG2 AP-2 cis-reporter, Attagene transcription factor profiling; actives raise or lower the signal. A digest of the protocol: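 HepG2 cells transiently transfected with cis-element reporter units and exposed for 24 h. Reporter mRNA measured by RT-PCR, FAM labelling, HpaI digestion and capillary electrophoresis. Changes in either direction fitted relative to DMSO.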

The target in test [4] is Transcription factor E2F1 (Homo sapiens) (UniProt Q01094). The test is described as follows: ATG_E2F_CIS: Attagene CIS-FACTORIAL HepG2 Assay for human E2F Transcription Factor 1 (AID 2282935). Particulars: HepG2 Attagene cis-reporter, E2F reporter RNA transcripts; actives raise or lower the signal. A digest of the protocol:
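Endogenous E2F1 activity read through cis-promoter reporter units transfected into HepG2. After 24 h compound treatment, reporter mRNA measured by RT-PCR, HpaI digestion and capillary electrophoresis. Bidirectional fit versus DMSO.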

Test [5] can be described thus: ATG_M_61_CIS: Attagene CIS-FACTORIAL HepG2 Assay for M61 Transcription Factor (Internal Marker) (AID 2282937). Particulars: HepG2 Attagene CIS-FACTORIAL M61 internal marker reporter; actives raise or lower the signal. The method, boiled down:
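Transfect HepG2 with MRTUs; dose 24 h; isolate RNA; reverse-transcribe with DNase I treatment; PCR-amplify, FAM-label and cut with HpaI for 2 h at 37 C; resolve by CE. Bidirectional fitting against DMSO.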

Test [6] can be described thus: ATG_EGR_CIS: Attagene CIS-FACTORIAL HepG2 Assay for human Early Growth Response 1 (EGR1) (AID 2282938). Particulars: HepG2 Attagene CIS-FACTORIAL EGR reporter mRNA; actives raise or lower the signal. A digest of the protocol: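 After a 24 h treatment of transiently transfected HepG2 cells, total RNA was reverse-transcribed and reporter sequences PCR-amplified, labelled and run on capillary electrophoresis. Reporters sit under cis-regulatory promoters sensing endogenous factors.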

The nature of test [7]: ATG_Ets_CIS: Attagene CIS-FACTORIAL HepG2 Assay for human Erythroblast Transformation Specific (ETS) (AID 2282941). Particulars: HepG2 ETS cis-reporter transcription, actives raise or lower the signal. The method, boiled down:
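Steps: transfect HepG2 with multiple reporter units; treat compound 24 h; isolate RNA, DNase-treat, reverse-transcribe; PCR-amplify, label with 6-FAM, digest with HpaI; separate by capillary electrophoresis. Activity fitted both directions versus DMSO.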

In test [8] the target is Hepatocyte nuclear factor 3-beta (Homo sapiens) (UniProt Q9Y261). The test is described as follows: ATG_FoxA2_CIS: Attagene CIS-FACTORIAL HepG2 Assay for human Forkhead box A2 (FOXA2) (AID 2282942). Particulars: HepG2 cis-reporter transcription factor activity, 24 h; actives raise or lower the signal. The method, boiled down: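 24 h dosing of HepG2 bearing cis-reporter constructs; mRNA readout by RT-PCR/CE fluorescence; bidirectional fit, DMSO baseline.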
Sequence of Hepatocyte nuclear factor 3-beta (Homo sapiens) (Q9Y261 whole entry, looked up): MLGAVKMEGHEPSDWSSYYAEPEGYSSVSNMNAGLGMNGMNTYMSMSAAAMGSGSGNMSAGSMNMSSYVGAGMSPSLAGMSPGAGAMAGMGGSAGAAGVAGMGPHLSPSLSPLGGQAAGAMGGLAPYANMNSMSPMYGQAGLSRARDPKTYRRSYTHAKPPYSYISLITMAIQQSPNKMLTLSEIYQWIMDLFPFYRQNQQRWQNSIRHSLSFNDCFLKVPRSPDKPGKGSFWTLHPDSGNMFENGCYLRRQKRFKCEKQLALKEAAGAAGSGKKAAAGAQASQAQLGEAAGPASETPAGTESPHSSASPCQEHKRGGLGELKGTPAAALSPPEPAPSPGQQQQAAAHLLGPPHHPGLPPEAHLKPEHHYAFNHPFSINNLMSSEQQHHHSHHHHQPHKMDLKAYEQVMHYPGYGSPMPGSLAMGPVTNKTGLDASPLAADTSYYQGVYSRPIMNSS

The nature of test [9]: ATG_FoxO_CIS: Attagene CIS-FACTORIAL HepG2 Assay for human Forkhead box O (FoxO) (AID 2282943). Particulars: HepG2 Attagene cis-reporter, FoxO element, mRNA; actives raise or lower the signal. A digest of the protocol:
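Read-out: fluorescence of 6-FAM-labelled reporter cDNA fragments resolved by capillary electrophoresis. Transiently transfected HepG2 cells were dosed for 24 h; activity fitted in both directions relative to DMSO controls.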

Test [10] in a line: ATG_GATA_CIS: Attagene CIS-FACTORIAL HepG2 Assay for human GATA Binding Protein (AID 2282944). Particulars: HepG2 GATA cis-element reporter, Attagene multiplex mRNA; actives raise or lower the signal. The method, boiled down: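 DMSO serves as negative control and baseline for bidirectional fitting of reporter mRNA changes. HepG2 cells bearing transiently transfected cis-promoter reporters were exposed 24 h; transcripts detected via RT-PCR and capillary electrophoresis.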

Test [11] in a line: ATG_ISRE_CIS: Attagene CIS-FACTORIAL HepG2 Assay for human Interferon Regulatory Factor 1 (IRF1) binding to an Interferon-Stimulated Response Element (ISRE) (AID 2282948). Particulars: HepG2 ISRE cis-reporter (Attagene), mRNA transcription readout; actives raise or lower the signal. A digest of the protocol: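 Transfected HepG2 (multiple reporter transcription units, cis elements) dosed 24 h. RNA → oligo(dT) RT → PCR → 6-FAM primer extension → HpaI → CE. DMSO = negative control/baseline.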

Test [12] in a line: ATG_M_32_CIS: Attagene CIS-FACTORIAL HepG2 Assay for M32 Transcription Factor (Internal Marker) (AID 2282949).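 Also: background control marker of the multiplexed CIS panel rather than a real target.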 Particulars: HepG2 Attagene cis-factorial M32 reporter, mRNA; actives raise or lower the signal. A digest of the protocol: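 Fluorescent capillary electrophoresis peaks of HpaI-digested, FAM-labelled RT-PCR reporter products give the signal. Source: transiently transfected human liver HepG2 cells, 24 h after chemical dosing; bidirectional fitting against DMSO.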

A short description of test [13]: ATG_MRE_CIS: Attagene CIS-FACTORIAL HepG2 Assay for human Metal Responsive Element (MRE) (AID 2282954). Particulars: HepG2 MRE cis-reporter transcription, Attagene multiplex; actives raise or lower the signal. A digest of the protocol: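 HepG2 cells transiently transfected with cis-element-driven reporter units; mRNA measured 24 h after dosing. Reporter transcripts quantified by RT-PCR, FAM labelling, HpaI digestion and capillary electrophoresis; bidirectional fit versus DMSO.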

For test [14], the target named is Paired box protein Pax-6 (Homo sapiens) (UniProt P26367). The test is described as follows: ATG_Pax6_CIS: Attagene CIS-FACTORIAL HepG2 Assay for human Paired Box 6 (PAX6) (AID 2282956). Particulars: HepG2 CIS-FACTORIAL PAX6 reporter transcription, RNA readout; actives raise or lower the signal. A digest of the protocol: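 Transient MRTU transfection of HepG2 → compound exposure 24 h → TriZol RNA, oligo(dT) RT → PCR, 6-FAM primer extension, HpaI cut → capillary electrophoresis; activity fitted both directions against DMSO.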
Sequence of Paired box protein Pax-6 (Homo sapiens) (P26367 whole entry, looked up): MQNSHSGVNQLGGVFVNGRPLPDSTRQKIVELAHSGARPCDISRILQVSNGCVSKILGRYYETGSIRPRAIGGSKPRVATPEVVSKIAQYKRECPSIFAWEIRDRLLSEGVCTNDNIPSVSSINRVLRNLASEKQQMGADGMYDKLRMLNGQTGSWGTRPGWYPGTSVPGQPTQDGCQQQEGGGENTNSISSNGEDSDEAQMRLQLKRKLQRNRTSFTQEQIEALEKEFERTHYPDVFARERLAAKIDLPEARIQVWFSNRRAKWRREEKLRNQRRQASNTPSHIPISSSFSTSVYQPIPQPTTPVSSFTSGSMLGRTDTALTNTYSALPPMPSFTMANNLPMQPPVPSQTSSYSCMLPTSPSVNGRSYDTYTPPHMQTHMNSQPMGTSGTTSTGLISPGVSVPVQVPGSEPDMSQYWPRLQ

A short description of test [15]: ATG_PXRE_CIS: Attagene CIS-FACTORIAL HepG2 Assay for human Pregnane X Receptor Element (PXRE) (AID 2282957). Particulars: HepG2 Attagene CIS-FACTORIAL PXRE reporter, mRNA; actives raise or lower the signal. A digest of the protocol: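 Transiently transfected HepG2 cells were dosed and incubated for 24 h. RNA was then isolated, DNase-treated, reverse-transcribed and reporter sequences amplified. Labeled, HpaI-digested fragments were quantified by capillary electrophoresis against DMSO.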

Test [16] can be described thus: ATG_Sox_CIS: Attagene CIS-FACTORIAL HepG2 Assay for human SRY-box transcription factor (SOX) (AID 2282960). Particulars: HepG2 Attagene cis-factorial SOX reporter, mRNA; actives raise or lower the signal. The method, boiled down: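 HepG2, cis reporter units, 24 h exposure. Reporter mRNA: RT-PCR → FAM labelling → HpaI → CE fluorescence. Bidirectional fit vs DMSO.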

A short description of test [17]: ATG_SREBP_CIS: Attagene CIS-FACTORIAL HepG2 Assay for human Sterol Regulatory Element Binding (SREBP) (AID 2282962). Particulars: HepG2 Attagene cis-factorial SREBP reporter, mRNA; actives raise or lower the signal. The method, boiled down: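 Transfected HepG2 (cis-regulated reporter library, endogenous TFs) → compound 24 h → total RNA → oligo(dT) RT → reporter-specific PCR → FAM primer extension, HpaI cut → CE fluorescence. Fit bidirectional vs DMSO.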

Test [18] in a line: ATG_TCF_b_cat_CIS: Attagene CIS-FACTORIAL HepG2 Assay for human T-Cell-Factor with beta-catenin (TCF/b-cat) (AID 2282965). Particulars: HepG2 TCF/beta-catenin cis-reporter transcription, actives raise or lower the signal. The method, boiled down: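 HepG2, transient MRTU transfection, cis-element-driven reporters (endogenous TFs). 24 h compound exposure. Readout: reporter mRNA by RT-PCR + 6-FAM primer extension, HpaI digest, capillary electrophoresis. Gain/loss fit vs DMSO baseline.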

Test [19] can be described thus: ATG_TAL_CIS: Attagene CIS-FACTORIAL HepG2 Assay for human TAL Basal Promoter (AID 2282966).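 Also: background control endpoint measuring basal TAL promoter reporter mRNA not a specific factor.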 Particulars: HepG2 Attagene cis-factorial TAL promoter reporter; actives raise or lower the signal. A digest of the protocol:
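Readout: reporter mRNA, fluorescence by CE. System: HepG2, transient multi-reporter transfection, endogenous TF activity. Exposure: 24 h. Analysis: bidirectional, DMSO-normalized; background control.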

Test [20] in a line: ATG_TGFb_CIS: Attagene CIS-FACTORIAL HepG2 Assay for human Transforming Growth Factor (TGF) (AID 2282967). Particulars: HepG2 Attagene CIS TGFb reporter, mRNA transcription; actives raise or lower the signal. The method, boiled down:
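Transcript-level reporter readout: HepG2 transfectants, 24 h exposure, RNA to cDNA, reporter-specific PCR, fluorescent primer extension, capillary sizing against ROX standards. Gain- or loss-of-signal relative to DMSO.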

The structures appear in SMILES notation. Calls of active or inactive are those of the source. The calls were made as follows: active = hit-call score of the fitted dose curve at least 0.9, where 1 is the maximum; inactive = score below 0.9.

Sequence of Transcription factor E2F1 (Homo sapiens) (Q01094 whole entry, looked up): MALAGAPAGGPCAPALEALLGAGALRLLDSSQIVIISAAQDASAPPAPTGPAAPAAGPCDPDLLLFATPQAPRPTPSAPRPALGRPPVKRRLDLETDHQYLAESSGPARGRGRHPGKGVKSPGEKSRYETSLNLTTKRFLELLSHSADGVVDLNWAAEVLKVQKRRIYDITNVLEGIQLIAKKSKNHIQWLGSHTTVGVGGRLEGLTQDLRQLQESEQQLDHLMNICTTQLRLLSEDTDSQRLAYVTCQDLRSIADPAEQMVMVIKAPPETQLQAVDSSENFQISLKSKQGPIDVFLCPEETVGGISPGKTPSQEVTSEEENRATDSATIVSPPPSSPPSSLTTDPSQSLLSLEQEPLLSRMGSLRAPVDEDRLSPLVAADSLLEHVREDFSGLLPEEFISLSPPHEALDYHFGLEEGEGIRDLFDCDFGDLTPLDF

For the compound `Nc1ccc([N+](=O)[O-])cc1N`, the compound was classed as inactive in test [1], in test [2], in [3], in test [4], in test [5] and in test [6]. The result in [7], in [8], in [9], in test [10], in test [11] and in test [12] was inactive. Also, the result in [13], in [14], in test [15], in test [16], in test [17] and in test [18] was inactive. In addition, the outcome in [19] and in test [20] was inactive.
Usually AC50 stands for the concentration at which the activity in the assay is half-maximal. For `O=c1[nH]c(Cl)c(Cl)cc1Cl`, the outcome in test [1], in [2], in test [3], in test [4], in test [5] and in test [6] was inactive. For the same compound, the compound was classed as inactive in [7], in [8], in test [9], in [10], in test [11] and in test [12]. For the same compound, the result in test [13], in test [14], in test [16], in test [17], in test [18] and in test [19] was inactive. For the same compound, in test [20], the compound was classed as inactive. Moreover, in [15], the half-maximal activity concentration (AC50) was 38.7 µM (active).
For the compound `O=[N+]([O-])O.O=[N+]([O-])O.[Cd]`, the half-maximal activity concentration (AC50) is 0.873 µM (active) in [1]; 0.666 µM (active) in test [2]; 1 µM (active) in test [6]; 11.1 µM (active) in test [10]; 1.03 µM (active) in test [11]; 0.351 µM (active) in test [13]. Further, the concentration at half-maximal activity (AC50) in test [14] is 1.79 µM (active); in test [15] it was 0.872 µM (active); in test [16] it was 1.31 µM (active). Besides, the result in test [3], in test [4], in [5], in [7], in test [8] and in test [9] was inactive. In addition, the compound was classed as inactive in test [12], in [17], in [18], in [19] and in test [20].
